Several values for one entry are separate records, joined by “and”; a condition that tells them apart may be missing. Equal values may be shown once. About 470 (0.67%) of roughly 70,000 compounds were called active. Where a call stands in place of a potency, no number is given. Roughly 18% stayed inconclusive and do not appear here. Calls follow the shape of the full dose curve. For the sample, actives were picked, then their nearest neighbours and some compounds at random. The source holds several records for some structures; these can differ, active in one and inactive in another.
Potency is read from the fitted curve at half-maximal effect.

A short description of the assay: qHTS Assay for Anthrax Lethal Toxin Internalization. Also: nearly all actives have a fitted effect of over 50% in size. The conditions noted are these: Cells, FRET ratio (460/530); series mostly up to 40 µM. For orientation: In qHTS, concentration-response curves come from the screen itself.
As for `Cc1cc(C)c2nc3c(c([C@H](O)[C@@H]4CCCCN4)c2c1)CC/C3=C/c1ccc(Cl)cc1`, the activity change, negative = inhibition is -12.7% [at 8 µM] (inactive).

With `c1ccc2nc(C3=NCCN3)cnc2c1`, the activity change, negative = inhibition result is “inactive”.

Turning to `O=C1C[C@@H](O)[C@@H](O)[C@H]2[C@@H]3C(=O)N(Cc4ccc5c(c4)OCO5)C(=O)[C@@H]3CC[C@H]12`, the activity change, negative = inhibition was 3.37% [at 8 µM] (inactive) and -9.87% [at 8 µM] (inactive). As for `CNC(=O)C1(C)C=CC2(CCCCC2)N1C(C)=O` (stereo not drawn), the activity change, negative = inhibition entry was “inactive”.

In the case of `COC(=O)c1ccc(C(NC(=O)OCc2ccccc2)/C(C)=C/[C@@H](C)C(=O)NCc2cc(C)on2)cc1` (stereo partly drawn), the activity change, negative = inhibition result is “inactive”. Same read-out and setting: for `CC(C)C[C@@H](CC(=O)N[C@@H](CCC(=O)O)CC(=O)O)NC(=O)[C@@H]1CCCC[C@H]1NC(=O)C[C@@H](NC(=O)C[C@H](Cc1c[nH]c2ccccc12)NC(=O)[C@@H]1CCCC[C@H]1N)C(C)C` the value was “inactive”; for `CC(=O)N1CCC2(CCCN(Cc3ccc(C#N)cc3)C2)CC1`, “inactive”; for `O=C(Nc1ccncc1)c1cc2ccccc2o1`, “inactive”. For `N[C@@H](C(=O)O)c1ccc(P(=O)(O)O)cc1`, the activity change, negative = inhibition result is “inactive”. Still for that read-out and setting: the entry for `CC(=O)CC(C)C` is “inactive”. Same read-out and setting: the entry for `CCNCCCNCCCNCCCNCC` is “inactive”; for `Cc1cccc(NC(=O)COc2ccccc2C)n1` it is “inactive”; for `CS(=O)(=O)N1CCC2(CC1)CN(c1ccncc1)C2` it is “inactive”. On the same count and under the same terms, the entry for `CCCCCCN(C(=O)CCCCCN1C(=O)NC(c2ccc(C(F)(F)F)cc2)C(C(=O)OCc2ccccc2)=C1C)C(C(=O)NCCCC)c1ccc(OCC(=O)OC)c(C(=O)OC)c1` (stereo not drawn) is “inactive”; for `CC(N)=NCc1cccc(CN)c1` it is “inactive”. As for `CN1[C@@H]2CC[C@H]1CC(OC(=O)c1cc(Cl)cc(Cl)c1)C2` (stereo partly drawn), the Potency result was “inactive and 15.8 µM (active)”. With `Oc1cc2c(cc1O)CN(C(=S)NCCc1ccc(Cl)cc1)CCC2`, the Potency is 15.8 µM (active). As for `C=CCOC(=O)COCCC(C)C`, the activity change, negative = inhibition result was “inactive”.

Regarding `Cc1ccnc(N)c1`, the activity change, negative = inhibition result was “inactive”. Take `C[C@]1(C(=O)NCCc2c[nH]c3ccccc23)C=C[C@@H](Cc2ccccc2)N1C(=O)c1ccccc1`: the activity change, negative = inhibition result is “inactive”. Regarding `O=C(Cl)c1ccccc1[N+](=O)[O-]`, the activity change, negative = inhibition result was “inactive”.

With `CCCNC(=O)OC[C@@H]1O[C@H](c2ccccc2)C=C[C@@H]1Oc1ccc(OC)cc1`, the activity change, negative = inhibition is -2.83% [at 8 µM] (inactive). `C[N+](C)(CCCCCC[N+](C)(C)CCCN1C(=O)c2cccc3cccc(c23)C1=O)CCCN1C(=O)c2cccc3cccc(c23)C1=O`: the activity change, negative = inhibition result was “inactive”. Turning to `O=C(O)C1CCCN(S(=O)(=O)c2cccc3cccnc23)C1` (stereo not drawn), the activity change, negative = inhibition result is “inactive”. Still for that read-out and setting: for `COc1ccc2[nH]cc(CCNc3ncnc4ccc(-c5ccccc5CN(C)C)cc34)c2c1` the value was “inactive”.

With `CC(C)C[C@@H](CC(=O)N[C@@H](CCC(=O)O)CC(=O)O)NC(=O)[C@@H]1CCCC[C@H]1NC(=O)C[C@@H](NC(=O)C[C@H](CO)NC(=O)[C@@H]1CCCC[C@H]1N)C(C)C`, the activity change, negative = inhibition result is “inactive”. Turning to `CO/N=C\[C@@H](C)[C@H](OCc1ccccc1)C(C)C`, the activity change, negative = inhibition was 1.89% [at 1.6 µM] (inactive). As to `c1ccc(CN2CC[C@@]3(CCCNC3)C2)cc1`, the Potency is 10 µM (active). In the case of `COc1cccc(-c2cc(NCCc3c[nH]c4ccc(OC)cc34)ncn2)c1`, the Potency was 10 µM (active). Regarding `C=CCOC(=O)C(C(C)=O)C(NC(=O)OC)c1ccccc1` (stereo not drawn), the activity change, negative = inhibition was -6.02% [at 8 µM] (inactive). In the case of `O=C(Cl)c1ccc([N+](=O)[O-])cc1`, the activity change, negative = inhibition result was “inactive”.

`O=C(O)c1ccc(C(=O)O)c2c(C(=O)O)ccc(C(=O)O)c12`: the activity change, negative = inhibition was -1.24% [at 8 µM] (inactive). Consider `CCC[C@@H]1C[C@@]1(CCC)C(NS(=O)(=O)c1cccc2cccnc12)c1ccc(Cl)cc1` (stereo partly drawn), for which the activity change, negative = inhibition entry is “inactive”.

For `O=C(COc1ccc2oc3c(c2c1)CCCC3)Nc1ccccn1`, the activity change, negative = inhibition entry is “inactive”. Turning to `O=S(=O)(O)c1ccc(O)c2ncccc12.O=S(=O)(O)c1ccc(O)c2ncccc12.[Zn]`, the activity change, negative = inhibition was -0.63% [at 8 µM] (inactive). `CCOC(=O)Cn1c(CN(Cc2ccccc2)Cc2ccccc2)nc2c1c(=O)[nH]c(=O)n2C`: the activity change, negative = inhibition entry was “inactive”. On the same count and under the same terms, the entry for `NCCCNCCCCN(CCCN)/[N+]([O-])=N/O` is “inactive”; for `CC1CN(Cc2nc3c(c(=O)n(C)c(=O)n3C)n2Cc2cccc(Cl)c2)CC(C)O1` (stereo not drawn) it is “inactive”; for `CC(C)CO/N=C1/C[C@@H](O)[C@@H](O)[C@@H]2[C@@H]3C(=O)N(C[C@@H]4CCCO4)C(=O)[C@H]3CC[C@@H]12` it is 0.14% [at 8 µM] (inactive). Still for that read-out and setting: for `Cc1c2c(nc3ccccc13)-c1cccc(=O)n1C2` the value was “inactive”.

As for `O=C(O)COc1c(Cl)cc(Cl)c2cccnc12`, the activity change, negative = inhibition is 10.5% [at 8 µM] (inactive). On to `COc1cc([C@H]2c3cc4c(cc3[C@@H](O[C@@H]3O[C@H]5CO[C@@H](C)O[C@]5(O)C[C@H]3O)[C@@H]3COC(=O)[C@H]23)OCO4)cc(OC)c1O`, for which the activity change, negative = inhibition entry was “inactive”. On the same count and under the same terms, the entry for `CCC[C@@H]1C[C@@]1(CCC)[C@@H](NC(=O)c1ccccc1)c1ccc(C(=O)OC)cc1` is “inactive”; for `CC(C)(C)c1ccc(OC2C=CC(C#Cc3ccccc3)OC2CO)cc1` (stereo not drawn) it is -3.38% [at 8 µM] (inactive); for `Cn1c2c(c(=O)n(C)c1=O)C1c3ccccc3OCC1C(C)(C)O2` (stereo not drawn) it is “inactive”. Still for that read-out and setting: the figure for `COc1cccc([C@H](O)Cn2cc(-c3ccc(CON=C(C)C)cc3)nn2)c1` is -1.91% [at 8 µM] (inactive); for `CCOC(=O)N/N=C1/C[C@@H](O)[C@@H](O)[C@@H]2[C@@H]3C(=O)N(CC)C(=O)[C@H]3CC[C@H]12` it is 4.77% [at 8 µM] (inactive); for `Cc1sc2c(c1C)c(=O)n(-c1ccccc1)c1nncn21` it is “inactive”.

For the origin of these results see PubChem BioAssay AID912 (National Center for Advancing Translational Sciences (NCATS), 2007).
